Among the data in ChEMBL document CHEMBL1961873, “Compounds: GSK PKIS; Assays: Nanosyn kinase panel” (2012) are inhibition values, retold here.

Where “and” joins values, the source holds several entries; their conditions need not be identical. Identical values can stand only once.
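Further: values are averaged percent inhibition of GRK6.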

This assay deals with G protein-coupled receptor kinase 6 (Homo sapiens) (UniProt P43250). The conditions noted are these: at 1 µM.
Sequence of G protein-coupled receptor kinase 6 (Homo sapiens) (P43250 whole entry, looked up): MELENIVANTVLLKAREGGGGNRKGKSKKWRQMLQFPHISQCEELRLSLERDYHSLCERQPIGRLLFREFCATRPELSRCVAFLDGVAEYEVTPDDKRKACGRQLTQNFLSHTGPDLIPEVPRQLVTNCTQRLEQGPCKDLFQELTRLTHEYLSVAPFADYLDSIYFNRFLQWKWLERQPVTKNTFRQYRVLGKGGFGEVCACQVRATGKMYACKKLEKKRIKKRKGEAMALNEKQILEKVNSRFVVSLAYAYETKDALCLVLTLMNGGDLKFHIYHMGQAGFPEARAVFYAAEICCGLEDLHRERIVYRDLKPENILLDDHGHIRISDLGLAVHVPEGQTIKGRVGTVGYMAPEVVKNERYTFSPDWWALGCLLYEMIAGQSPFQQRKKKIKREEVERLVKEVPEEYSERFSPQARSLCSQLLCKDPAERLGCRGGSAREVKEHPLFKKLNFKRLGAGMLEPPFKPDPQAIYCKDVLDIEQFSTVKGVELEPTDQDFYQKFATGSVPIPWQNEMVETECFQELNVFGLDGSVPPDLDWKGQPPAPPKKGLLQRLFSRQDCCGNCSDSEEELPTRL
With `Nc1nonc1-c1nc2cnccc2n1C1CC1`, the inhibition (commonly the drop in the measured response relative to a control, in per cent) was 6.46% and 11.6%.

As for `NS(=O)(=O)c1cccc(N/C=C2\C(=O)Nc3ccccc32)c1`, the inhibition is 11.5%.

As to `CC1=C(C(=O)Nc2ccc3[nH]ncc3c2)C(c2ccc(F)cc2)N=C(c2ccc(C(F)(F)F)nc2)N1` (stereo unspecified), the inhibition is -2.54%.

With `CNC(=O)c1cncc(/C=C/c2ccccc2C)c1`, the inhibition stood at 8.41%.

`CN1CCC(C(=O)Nc2n[nH]c3nc(-c4ccc(O)cc4)c(Br)cc23)CC1`: the inhibition is 20.1% and 5.9%.

Turning to `Cc1cc(O)cc(C)c1/C=C/c1cncc(C(N)=O)c1`, the inhibition came to 0.48%.

As to `CS(=O)(=O)Nc1ccc(-c2cc(-c3ccccc3)cc(C(N)=O)c2N)cc1`, the inhibition was 1.69%.

Consider `CS(=O)(=O)CCNCc1ccc(-c2ccc3ncnc(Nc4ccc(OCc5ccccc5)cc4)c3c2)o1`, for which the inhibition came to 3.33%.

`CCOc1ccc2c(-c3ccnc(Nc4cc(OC)cc(C(F)(F)F)c4)n3)cnn2n1`: the inhibition is 0.28%.

`Cc1cc(O)cc(C)c1/C=C/c1cncc(C(=O)OC(C)(C)C)c1`: the inhibition came to 2.46%.

`O=C1Nc2ccccc2/C1=C1\CCc2cc(O)ccc21`: the inhibition came out at 15%.

With `CCS(=O)(=O)c1ccc(OC)c(Nc2ncc(-c3cccc(F)c3)o2)c1`, the inhibition stood at 2.93%.

As for `COc1cccc(Nc2nccc(-c3cnn4ncccc34)n2)c1`, the inhibition came to 0.06%.

Turning to `Nc1ncnc2occ(-c3ccc(NC(=O)Nc4cc(C(F)(F)F)ccc4F)cc3)c12`, the inhibition is -4.06% and -1.29%.

Regarding `O=C(Nc1n[nH]c2nnc(-c3cccnc3)cc12)C1CC1`, the inhibition is 0.48%.

On to `O=C(O[C@H]1CN[C@H](C#Cc2cc3ncnc(Nc4ccc5c(cnn5Cc5ccccc5)c4)c3s2)C1)N1CCOCC1`, for which the inhibition worked out at 2.38%.

As to `COc1cc(N2CCN(C(C)C)CC2)ccc1Nc1nc(Nc2cccc3ncccc23)c2cc[nH]c2n1`, the inhibition was -0.02%.

For the molecule `CS(=O)(=O)CCNCc1ccoc1-c1ccc2ncnc(Nc3ccc(OCc4ccccc4)cc3)c2c1`, the inhibition was 1.77%.

For `CCN1CCC(C(=O)Nc2n[nH]c3nnc(-c4cccc(F)c4F)cc23)CC1`, the inhibition was 1.97%.

Turning to `COc1ccc(-c2nn3ncccc3c2-c2ccnc(Nc3ccc(F)c(F)c3)n2)cc1`, the inhibition worked out at 10.1%.

With `CCS(=O)(=O)c1ccc(OC)c(Nc2ncc(-c3cccc(C(C)=O)c3)o2)c1`, the inhibition worked out at 10.8%.

In the case of `c1cnn2ncc(-c3ccnc(NCCCN4CCOCC4)n3)c2c1`, the inhibition was found to be 3.86%.

With `CN(C)CCNC(=O)Nc1ccc(N(C)c2ccnc(Nc3ccc(CS(C)(=O)=O)cc3)n2)cc1`, the inhibition is -0.52%.

In the case of `CCn1c(-c2nonc2N)nc2cncc(C(=O)NCCNC)c21`, the inhibition is 5.57%.

Consider `COc1cc(N2CCN(C(C)C)CC2)ccc1Nc1nc(Nc2cccc(F)c2C(=O)O)c2cc[nH]c2n1`, for which the inhibition is 10.8%.

Consider `COC(=O)Nc1nc2cc(Oc3ccc(NC(=O)Nc4ccccc4)cc3)ccc2[nH]1`, for which the inhibition is 10.8%.

Consider `NC(=O)c1ccc2c(-c3ccnc(NCCCO)n3)c(-c3ccc(F)cc3)nn2c1`, for which the inhibition is 2.38%.

Consider `CS(=O)(=O)Nc1ccc(-c2ccc3c(NC(=O)C4CC4)n[nH]c3c2)cc1`, for which the inhibition worked out at 1.55%.

Take `COC(=O)Nc1nc2ccc(Oc3ccc(NC(=O)Nc4cc(C(F)(F)F)ccc4F)cc3)cc2s1`: the inhibition was -1.53%.

`COc1ccccc1-c1cc(/C=C2\C(=O)Nc3ncc(Br)cc32)cc(Br)c1O`: the inhibition is 30.3%.

With `Cc1nnc(-c2cccc(-c3ccc(C(=O)NCC4CC4)cc3)c2)o1`, the inhibition turned out to be 10.4%.
